Test results from PubChem BioAssay (NCI).
The panel holds about 79,000 compounds, 15% with a hit somewhere; the sample as a whole holds those more often. Values without a mark were called inactive. Activity calls are given as the source filed them. No stated cut-off is given here; in the data, active means growth inhibition above about 70%; inactive means the rest.

Key:
[1] = NCI Yeast Anticancer Drug Screen. Data for the rad50 strain (AID 155);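 further: 0% = growth of vehicle-only cultures of the same strain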; settings: S. cerevisiae rad50 strain growth inhibition; at 50.0 µM; stronger effect = higher value
Procedure, shortened: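 Yeast carrying a defined DNA repair defect were exposed to test compounds, and growth was compared with vehicle-treated controls to give percent inhibition.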

[2] = NCI Yeast Anticancer Drug Screen. Data for the mec2-1 strain (AID 157); settings: S. cerevisiae mec2-1 strain, at 50.0 µM, stronger effect = higher value
Procedure, shortened: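 Strain: mec2-1 (DNA repair/cell cycle alteration). Compound exposure, then growth measured; inhibition expressed relative to vehicle.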

[3] = NCI Yeast Anticancer Drug Screen. Data for the sgs1 mgt1 strain (AID 161);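 further: 0% = growth of cultures given vehicle only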; settings: S. cerevisiae sgs1 mgt1 strain, at 50.0 µM, stronger effect = higher value
Procedure, shortened: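 Inhibition of yeast growth, normalised to vehicle-treated controls, is reported for a strain bearing genetic alterations in DNA damage repair.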

[4] = NCI Yeast Anticancer Drug Screen. Data for the cln2 rad14 strain (AID 165);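 further: 0% = growth equal to vehicle treated cultures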; settings: S. cerevisiae cln2 rad14 strain, at 50.0 µM, stronger effect = higher value
Procedure, shortened: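 Compounds are applied to the cln2 rad14 yeast strain, and growth is then compared with that of vehicle-treated cultures to give inhibition.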

[5] = NCI Yeast Anticancer Drug Screen. Data for the bub3 strain (AID 167); settings: S. cerevisiae bub3 mutant strain, at 50.0 µM, stronger effect = higher value
Procedure, shortened: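 Compounds were applied to a genetically altered yeast strain carrying a cell-cycle control defect. Growth inhibition was scored against vehicle-treated controls.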

[6] = NCI Yeast Anticancer Drug Screen. Data for the mlh1 rad18 strain (AID 175); settings: S. cerevisiae mlh1 rad18 strain growth inhibition; at 50.0 µM; stronger effect = higher value
Procedure, shortened: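 Read-out is yeast growth inhibition, calculated against vehicle-only controls. The compound was applied to a strain engineered with DNA damage repair alterations.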

Structure (SMILES)	growth inhibition [1]	growth inhibition [2] [%]	growth inhibition [3]	growth inhibition [4]	growth inhibition [5] [%]	growth inhibition [6]
COc1ccc(Cc2ccccc2C(=O)c2ccc(OC)cc2)cc1	-14.7%	-13.8	0.05%	-4.65%	4.6	-14.8%
COC1(OC)CC(CCl)OC1(OC)OC (stereo not drawn)	-2.45%	0.25	12.7%	1.55%	3.15	-4.5%
OC(CI)C1OCOC(CI)C1O (stereo not drawn)	-11.7%	3.65	10.7%	-26.5%	-3.75	16.4%
CCCC(=O)N[C@H]1C2C3CC4C5CC(C42)C1(C)C53 (stereo partly drawn)	-5.3%	-17.4	3.8%	10.3%	7.25	-17.2%
N#CC1(Nc2ccc(-c3ccc(NC4(C#N)CCCC4)cc3)cc2)CCCC1	40.8%	-16.4	-36.5%	-40.9%	-2.55	21.1%
CCOc1c(N=Nc2ccccc2Cl)c(C)nn1C(N)=S	-14.2%	8.7	45.5%	-2.25%	53.4	49.4%
C[N+](C)(C)CC(=O)N/N=C/c1oc(-c2cccc([N+](=O)[O-])c2)c(-c2cccc([N+](=O)[O-])c2)c1[N+](=O)[O-]	19.4%	11.7	11.8%	16.3%	-19	3.35%
Nc1ccc(C(=O)O)cc1Cl	0.85%	0.75	2.9%	-35.5%	-6.3	-22.2%
c1ccc(COC2NCCN2Cc2ccccc2)cc1 (stereo not drawn)	-29.6%	-20.5	-10.7%	6.8%	-55.5	-7.85%
Clc1ccc2nc(/C=C/c3ccccc3)cnc2c1	14.6%	11.2	13.3%	8.9%	14.1	22.5%
O=c1oc2ncccc2n1Cc1ccc([N+](=O)[O-])cc1	-14.7%	-22	1.25%	20.8%	-1.15	19.6%
C=CCN(CC=C)c1ccccc1	24.1%	5.6	25.4%	19.2%	14.6	34.4%
O=S(=O)([O-])[O-].O=c1[nH]cnc2nc[n-]c12.[OH3+].[OH3+].[Zn+2]	-26.8%	-29.2	-20.6%	-7.9%	-30.9	-36.2%
COc1cc(C(c2cc3c(cc2OC(C)=O)OCO3)C(C(C)=O)C(C)=O)cc(OC)c1OC (stereo not drawn)	3.55%	27.8	-5.1%	-4%	4.35	-1.8%
Nc1n[nH]c(=S)n1Cc1ccccc1	-21.8%	-10	-27.1%	-18.2%	-14.6	-10.7%
CCCCCCCCCCCCCCCCCC(=O)OCC(COC(C)=O)OC(C)=O (stereo not drawn)	-3.45%	-5.05	-3.8%	-46.1%	-1.2	4.8%
NC(=S)N/N=C(\Cc1nc2ccc(Cl)cc2[nH]c1=O)C(=O)Nc1ccc(Cl)cc1	-17.9%	2.35	-23.9%	-10.2%	-15.4	-9.05%
CC(C)CC1=C(O)c2ccccc2C(=O)C1=O	11%	-9.7	-1.45%	-1.6%	10.4	-2.4%
CCC(=O)c1c(O)c2ccccc2oc1=O	-21.1%	9.45	-5.2%	-4.1%	11.8	8.1%
CCCCC1C2C(S(=O)(=O)c3ccccc3)=NOC2C=CN1C(C)=O (stereo not drawn)	-6.4%	-9	1.55%	7.55%	3.25	10.3%
CCN(CC)CN1C(=O)C2C3C=CC(C2C1=O)C1C2C(=O)N(CN(CC)CC)C(=O)C2C31 (stereo not drawn)	2.8%	-25.6	-27.6%	-9.15%	-47.5	-45.9%
CCCCOC(=O)C1C(c2ccc(Cl)cc2)NC(c2ccc(Cl)cc2)C(C(=O)OCCCC)S1(=O)=O (stereo not drawn)	-28.2%	-15.1	-14.5%	-1.4%	-2.35	-45.2%

Structure (SMILES)	growth inhibition [1]	growth inhibition [2] [%]	growth inhibition [3]	growth inhibition [4]	growth inhibition [5] [%]	growth inhibition [6]
Cc1cc2c(=O)cc(-c3ccc(F)cc3)oc2c(C(=O)O)c1C	-19.1%	-1.1	-5.6%	17.4%	-4.4	33.3%
Cc1ccc2c(c1)c(C)c(C)c(=O)n2C	21.2%	-8.7	-1.5%	13.2%	1.9	10.1%
Cc1cc(=O)[nH]c(NNC(=S)NC2CCCCC2)n1	-17.4%	-41.8	10.9%	2.85%	-28.4	-18.6%
NNc1ccc(S(=O)(=O)C(F)F)cc1	29.9%	-29.2	20.6%	41%	41.2	13.1%
COC(=O)C(O)(C(=O)OC)C1=C(N)C(=O)c2ccccc2C1=O	28.9%	17.1	17.8%	-5.4%	40.8	28.3%
CN(C)c1ccc(N=Nc2ccc(C(C)(C)C)cc2)cc1	-11.3%	3.3	5.55%	-3.1%	-10.6	-20.3%
COC(=O)[C@H]1[C@H]2C[C@@H]3c4[nH]c5ccccc5c4CCN3C[C@H]2C[C@@H](O)[C@@H]1OC(=O)c1cc(OC)c(OC)c(OC)c1	23.1%	-1.35	19.4%	8.75%	21	20.9%
CC(C)CN(CC(C)C)C(=O)C1CCCC[C@@H]1C(=O)O (stereo partly drawn)	16.9%	15.2	5.8%	18.7%	16.4	22.4%
C=CCNC(=S)/N=C/c1c(C(=O)OCC)[nH]n(-c2ccccc2)c1=O	-27.8%	-19.5	-44.8%	-32.8%	-26	-54.6%
COc1ccccc1NC(=S)N/N=C(/c1ccccc1)c1ccccn1	-50.9%	22.6	17.4%	15.1%	20.2	10.6%
O=C(O)C1=C(O)CCN=C1	-24.1%	2.7	11%	-10.8%	-3.95	27.1%
c1ccc(-c2cc[n+]3c4c2ccc2c(-c5ccccc5)cc[n+](c24)CC3)cc1	78.5% (active)	51.5	89.6% (active)	73.8% (active)	25.8	87.2% (active)
COc1ccc(C(=O)Cc2nc3nnc(N)n3nc2CC(=O)c2ccc(OC)cc2)cc1	-9.35%	2.1	-0.75%	-0.75%	16.4	15.7%
O=Cc1c[nH]c2ccccc2c1=O	17.1%	0.9	1.05%	3.55%	30.4	10.9%
CC(Oc1ccccc1-c1ccccc1)C(=O)O (stereo not drawn)	6.95%	-22.2	-5.9%	5.45%	-1.9	15.1%
COc1cc(C(C)(C)C)c2oc3c(c2c1)C(=O)C(C(C)(C)C)=CC3(OC)OC	13.4%	-6.75	-17%	6.4%	2.25	-1.65%
COc1cc(C)cc2c(-c3c(O)cc(O)c4c3CC(C)N[C@H]4C)cc(-c3cc(-c4c(O)cc(O)c5c4CC(C)N[C@H]5C)c4cc(C)cc(OC)c4c3O)c(O)c12 (stereo partly drawn)	15.2%	-20.4	7.9%	18.9%	-13.9	16.5%
COC(CCCl)c1ccccc1 (stereo not drawn)	1.2%	-21.2	-9.8%	8.25%	-12.7	6.9%
CCC(CO)Nc1nncc2ccccc12 (stereo not drawn)	2.4%	-3.45	1.35%	-31.5%	-10.6	-12.3%
O=C(O)c1ccc(N=NC2Sc3nc4ccccc4n3C2=O)cc1 (stereo not drawn)	16.7%	-13.8	15.7%	-8.9%	11.2	44.2%
CC(C)NCCO	23.1%	-3	-1.85%	21.2%	0.3	12.3%
